Data on nine compounds can be found in PubChem BioAssay.

Values joined by “and” are separate entries in the source; they are usually repeats but may differ in a detail not shown here. Equal values may be shown once. Inconclusive results are not listed. For some assays here: Potency and affinity values are given separately. Active and inactive are the calls of the source.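 The calls were made as follows, unless noted: active = at least 20% inhibition of 6-phosphogluconate dehydrogenase activity; inactive = the rest.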

The target of assay [1] is 6-phosphogluconate dehydrogenase, decarboxylating (Homo sapiens) (UniProt P52209). The experiment in a line: 6PGD enzyme inhibitors, primary screen, biochemical, human, recombinant enzyme, NADPH absorbance (AID 1159550). The note with it: recombinant 6PGD, NADPH absorbance 341 nm; at 10 µM; stronger effect = higher value.
6-phosphogluconate dehydrogenase, decarboxylating (Homo sapiens), sequence (P52209 whole entry, looked up): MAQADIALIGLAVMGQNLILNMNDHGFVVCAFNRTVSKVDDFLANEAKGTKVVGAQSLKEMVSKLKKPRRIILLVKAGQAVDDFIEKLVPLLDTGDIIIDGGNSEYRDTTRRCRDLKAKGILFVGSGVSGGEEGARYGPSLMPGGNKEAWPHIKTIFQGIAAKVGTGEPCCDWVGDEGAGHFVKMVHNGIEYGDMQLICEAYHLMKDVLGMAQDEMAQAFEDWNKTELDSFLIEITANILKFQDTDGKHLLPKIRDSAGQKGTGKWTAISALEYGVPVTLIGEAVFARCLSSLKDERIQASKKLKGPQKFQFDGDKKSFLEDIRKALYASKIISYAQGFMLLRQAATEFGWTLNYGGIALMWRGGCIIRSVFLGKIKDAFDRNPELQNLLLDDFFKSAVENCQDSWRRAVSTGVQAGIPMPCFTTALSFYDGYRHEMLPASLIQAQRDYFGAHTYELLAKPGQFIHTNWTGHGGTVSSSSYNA
The subject of assay [2] is Aerobactin synthetase IucA (Klebsiella pneumoniae hvKP1). As to the kind of experiment: Biochemical IucA enzyme inhibition primary screen of the Spectrum library (AID 1346200; call rule not given here;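 also: 100% = wells without compound and 0% = wells lacking enzyme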). The note with it: malachite green pyrophosphate, A620, at 8 µM, stronger effect = lower value.
For assay [3], the target named is Mitogen-activated protein kinase 7 (Homo sapiens) (UniProt Q13164). The experiment in a line: ERK5 transactivation activators in reporter cells, primary screen, cell-based, HTS (AID 1508626;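 active = luciferase signal above three times the same-plate solvent-only control wells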;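 also: luciferase driven by Gal4-ERK5 fusion binding five Gal4 sites before minimal TATA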). The note with it: HeLa Gal4-ERK5 transactivation, 18 h, at 5 µM, stronger effect = higher value.
Mitogen-activated protein kinase 7 (Homo sapiens), sequence (Q13164 whole entry, looked up, the tested form may be a part): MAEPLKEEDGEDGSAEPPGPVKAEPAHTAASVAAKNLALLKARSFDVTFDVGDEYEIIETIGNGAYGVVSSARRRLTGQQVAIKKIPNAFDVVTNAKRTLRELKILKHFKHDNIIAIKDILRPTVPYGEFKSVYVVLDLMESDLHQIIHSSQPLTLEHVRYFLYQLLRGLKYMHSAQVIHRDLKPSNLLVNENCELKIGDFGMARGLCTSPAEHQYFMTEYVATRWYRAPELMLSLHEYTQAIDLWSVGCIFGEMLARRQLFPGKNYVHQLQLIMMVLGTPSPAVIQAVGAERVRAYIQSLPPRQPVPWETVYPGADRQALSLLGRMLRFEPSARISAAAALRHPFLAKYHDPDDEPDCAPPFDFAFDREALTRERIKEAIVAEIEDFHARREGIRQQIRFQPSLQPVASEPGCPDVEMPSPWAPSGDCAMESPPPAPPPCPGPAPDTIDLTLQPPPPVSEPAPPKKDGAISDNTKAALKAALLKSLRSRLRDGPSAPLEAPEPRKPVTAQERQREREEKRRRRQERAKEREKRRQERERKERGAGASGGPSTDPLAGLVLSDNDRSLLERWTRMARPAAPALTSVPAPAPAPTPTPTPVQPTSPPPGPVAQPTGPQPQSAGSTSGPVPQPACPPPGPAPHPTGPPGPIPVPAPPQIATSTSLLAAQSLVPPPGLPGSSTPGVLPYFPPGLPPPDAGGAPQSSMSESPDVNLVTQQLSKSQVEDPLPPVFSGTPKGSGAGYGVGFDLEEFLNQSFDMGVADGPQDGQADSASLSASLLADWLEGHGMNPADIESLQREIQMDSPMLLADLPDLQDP
Assay [4] can be described thus: growth inhibition of DIPG glioma cells, dose response, cell-based, SU-DIPG-XVII, MIPE5.0, CellTiter-Glo, qHTS (AID 1347060; cut-off not given, nearly all actives have AC50 up to about 26 µM;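 as to AC50: cells exposed to compound for 48 hours before viability readout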). The note with it: SU-DIPG-XVII viability, CellTiter-Glo ATP luminescence. A general note: ATP-based viability assays read luminescence as a measure of living cells.
Assay [5] can be described thus: growth inhibition of DIPG glioma cells, dose response, cell-based, SU-DIPG-XIII, MIPE4.0, CellTiter-Glo, qHTS (AID 1347061; cut-off not given, nearly all actives have AC50 up to about 37 µM;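 also: cells exposed to compound for 48 hours before readout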). The note with it: SU-DIPG-XIII viability, CellTiter-Glo ATP luminescence.
Assay [6] is described as follows: growth inhibition of DIPG glioma cells, dose response, cell-based, JHH-DIPG-1, MIPE4.0, CellTiter-Glo, qHTS (AID 1347062; cut-off not given, nearly all actives have AC50 up to about 27 µM). The note with it: JHH-DIPG-1 viability, CellTiter-Glo ATP luminescence.
A short description of assay [7]: growth inhibition of DIPG glioma cells, dose response, cell-based, SU-DIPG-IV, MIPE4.0, CellTiter-Glo, qHTS (AID 1347063; cut-off not given, nearly all actives have AC50 up to about 30 µM;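 also: compound exposure lasted 48 hours before the viability readout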). The following applies: SU-DIPG-IV viability, CellTiter-Glo ATP luminescence.
The nature of assay [8]: growth inhibition of DIPG glioma cells, dose response, cell-based, SU-DIPG-XIII, MIPE5.0, CellTiter-Glo, qHTS (AID 1347064; cut-off not given, nearly all actives have AC50 up to about 23 µM;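 as to AC50: cells exposed to compound for 48 hours before the viability read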). The note with it: SU-DIPG-XIII viability, CellTiter-Glo ATP luminescence.
Assay [9] in a line: viability loss in pontine glioma line – cell-based, SU-DIPG-XXV, MIPE5.0, CellTiter-Glo, qHTS, dose response (AID 1347065; cut-off not given, nearly all actives have AC50 up to about 26 µM;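 also: cells exposed to compound for 48 hours before ATP readout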). The following applies: CellTiter-Glo ATP luminescence.
The nature of assay [10]: SU-DIPG-VI glioma cell viability, MIPE4.0 library, CellTiter-Glo luminescence, qHTS (AID 1347066; cut-off not given, nearly all actives have AC50 up to about 30 µM;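 also: cells exposed to compound for 48 hours before readout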). The following applies: CellTiter-Glo ATP luminescence.
Assay [11] in a line: JHH-DIPG-1 glioma cell viability, MIPE5.0 library, CellTiter-Glo luminescence, qHTS (AID 1347067; cut-off not given, nearly all actives have AC50 up to about 26 µM;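 also: cells exposed to compound for 48 hours before readout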). The note with it: JHH-DIPG-1 glioma viability, CellTiter-Glo ATP luminescence.
Assay [12] is described as follows: SU-DIPG-XXV glioma cell viability, MIPE5.0 library, qHTS (AID 1347068; cut-off not given, nearly all actives have IC50 up to about 30 µM;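 as to IC50: cells exposed to compound for 48 hours before viability readout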).
Assay [13] can be described thus: survival rescue of mitochondrial mutant cells in low glucose, primary screen, MELAS cybrids, Rieske KO mouse fibroblasts, CellTiter-Glo (AID 1508586;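 active = mean z-score across replicates of 1.96 or higher in either the MELAS or the Rieske mutant cell line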;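 also: z relative to plate mean and SD of compound and empty wells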).
In assay [14] the target is NAD(+) hydrolase SARM1 (Homo sapiens) (UniProt Q6SZW1). The experiment in a line: SARM1 TIR NADase inhibitors, cell lysate, NAD-Glo luminescence (AID 1508614;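 active = compound whose remaining NAD level is above about 45 nM, limit read from the data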;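 also: higher remaining NAD means stronger inhibition of SARM1 NADase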). The following applies: SAM-TIR HEK293T lysate NADase, at 1 µM, stronger effect = higher value.
NAD(+) hydrolase SARM1 (Homo sapiens), sequence (Q6SZW1 whole entry, looked up): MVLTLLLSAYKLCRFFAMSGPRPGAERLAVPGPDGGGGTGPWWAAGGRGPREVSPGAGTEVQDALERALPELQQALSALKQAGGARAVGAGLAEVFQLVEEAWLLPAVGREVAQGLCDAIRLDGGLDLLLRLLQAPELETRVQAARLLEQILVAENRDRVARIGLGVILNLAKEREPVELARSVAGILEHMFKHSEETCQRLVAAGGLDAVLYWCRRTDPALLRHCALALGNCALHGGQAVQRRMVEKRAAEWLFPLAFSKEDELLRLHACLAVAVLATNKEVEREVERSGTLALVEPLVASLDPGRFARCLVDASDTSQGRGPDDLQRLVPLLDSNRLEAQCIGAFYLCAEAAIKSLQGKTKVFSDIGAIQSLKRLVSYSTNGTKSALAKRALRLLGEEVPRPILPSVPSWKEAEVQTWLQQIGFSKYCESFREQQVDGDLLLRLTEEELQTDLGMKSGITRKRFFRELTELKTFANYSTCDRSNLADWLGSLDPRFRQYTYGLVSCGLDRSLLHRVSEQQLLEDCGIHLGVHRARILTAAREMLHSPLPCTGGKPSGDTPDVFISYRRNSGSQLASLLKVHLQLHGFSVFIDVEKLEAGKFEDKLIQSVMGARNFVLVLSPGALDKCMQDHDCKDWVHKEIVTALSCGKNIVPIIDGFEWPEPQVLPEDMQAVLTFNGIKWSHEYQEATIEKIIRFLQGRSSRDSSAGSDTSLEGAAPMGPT
Assay [15] in a line: sensitizers of A549 cells to miR-34 induction, primary screen, imaging, A549 dox-inducible miR-34, nuclei and caspase counts (AID 1347080;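 active = compounds whose cell count with miR-34 switched on is under 0.7 times the count with it off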). The note with it: A549 miR-34 inducible, Hoechst nuclei count, 48 h.
Assay [16] is described as follows: viability rescue of complex I mutant cybrids, primary screen, cell-based, galactose medium, ATP luminescence (AID 1645843;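 active = z-score of at least 1.8 in each of two replicates, scored against plate mean and spread of sample wells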;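 also: positive z means more ATP and so rescue of galactose-driven cybrid death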). The following applies: complex I mutant cybrid cells, 72 h, stronger effect = higher value.
A short description of assay [17]: polyglutamine-triggered caspase-3 activation inhibitors, cell-based (AID 1583). The following applies: polyglutamine-induced caspase-3 activation, cell assay; stronger effect = higher value;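 tested at 10 µM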.
Assay [18] is described as follows: suppressors of polyQ aggregation in yeast, 75Q-TubU reporter (AID 1593). The note with it: Yeast 75Q polyglutamine aggregation reporter.
A short description of assay [19]: rescue of polyQ-huntingtin neuronal dysfunction in worms, whole organism, C. elegans mechanosensory neurons, N-terminal huntingtin (AID 1599). The following applies: touch response, stronger effect = higher value.
Assay [20] can be described thus: inhibitors of mitochondrial cytochrome c release, biochemical, purified mitochondria (AID 1603).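 Also: mouse liver mitochondria challenged with calcium chloride; signal normalized to the plate average as 100%.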 The following applies: stronger effect = lower value.
A short description of assay [21]: inhibitors of polyQ protein aggregation (AID 1604). The following applies: polyglutamine-induced protein aggregation inhibition assay; stronger effect = higher value; tested at 2.5 µM.
A short description of assay [22]: enhancers of glutamate uptake in motor neurons, MN-1 cell line (AID 1612).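 Also: tested at 1 µM final; 0% = mean of DMSO vehicle wells on each plate; positive means more glutamate uptake than control and negative means less.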 The note with it: MN-1 motor neuron cells, stronger effect = higher value.
Assay [23] in a line: suppressors of polyglutamine aggregation in yeast, 75Q-TubH (AID 1616). The following applies: S. cerevisiae 75Q-TubH polyglutamine aggregation suppression; stronger effect = higher value.
A short description of assay [24]: liver-stage malaria parasite growth inhibition, primary screen, cell-based, HepG2, luciferase luminescence, HepG2 viability (AID 624349; in the data active = parasite load remaining mostly below about 12%, no sharp cut-off; inactive = mostly above about 10%;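 also: 100% = mean of DMSO negative control wells on the same plate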). The note with it: P. berghei liver stage in HepG2, luciferase luminescence, concentration not given here; parasite load remaining: stronger effect = lower value; viability: measured here: HepG2 viability without parasites.
Where [25] appears, read: MELAS cybrid survival, CellTiter-Glo 48 h, stronger effect = higher value.
[26] abbreviates: Rieske KO mouse fibroblast survival, CellTiter-Glo 72 h.
[27] abbreviates: measured here: relative caspase fold change +Dox/-Dox.
Setting [28] is: measured here: total cells with miR-34 induction, stronger effect = lower value.
[29] abbreviates: measured here: total cells without miR-34 induction.

`CCC(C)C(=O)O[C@@H]1C[C@@]2(C)[C@H](c3ccoc3)OC(=O)CC23OC2(C)O[C@]14[C@]1(C)[C@@H](CC(=O)OC)C5(C)CC1(O)[C@](O)(C5OC(=O)C1(C)OC1C)[C@@H](OC(C)=O)[C@]34O2` (some centres undefined): the inhibition in assay [1] was -16.5% (inactive). The activity remaining in assay [2] is 103% (inactive). Further, the luciferase signal in [3] was 12 AU (inactive).
The like results for `CNNC` were, in that order, -3.38% (inactive), 86.5% (inactive) and 32 AU (inactive).
With `CC(C)C[C@H](CN)CC(=O)O`, the inhibition in [1] was 9.49% (inactive). Moreover, the outcome in [4], in assay [5], in [6], in [7], in assay [8] and in [9] was inactive. The call in assay [10], in assay [11] and in assay [12] was inactive. In addition, the z-score in assay [13] (setting [25]) was -0.0671 (inactive); in assay [13] (setting [26]), 0.159. The remaining NAD in [14] is 10 nM (inactive).
For `CSc1nc(NC(C)C)nc(NC(C)C)n1`, the inhibition in assay [1] was -9.01% (inactive). In [2], the activity remaining was 98.6% (inactive). The luciferase signal in [3] was 60 AU (inactive).
For `CC(=O)O[C@@H]1CC2C(C)(C)[C@H](O)C=C[C@]2(C)C2CC[C@]3(C)C(=CC(=O)O[C@H]3c3ccoc3)[C@@]21C` (some centres undefined), in that order: -4.71% (inactive), 105% (inactive) and 120 AU (inactive).
For `CCNc1nc(Cl)nc(NC(C)C)n1`, the inhibition in assay [1] is 7.64% (inactive). The activity remaining in assay [2] was 97.8% (inactive). Further, the fold change in assay [15] (stronger effect = lower value) was 0.888 (inactive); in assay [15] (setting [27]), 0.465. In addition, the values for the cell count in assay [15] (setting [28]) and in [15] (setting [29]) were 8110 and 9140, respectively. In addition, the z-score in [13] (setting [25]) was 3.44 (active); in assay [13] (setting [26]) it was -0.553; in assay [16], 0.59 (inactive). For the same compound, in assay [3], the luciferase signal was 36 AU (inactive).
For `CC(C)N1C(=O)c2ccccc2NS1(=O)=O`, the inhibition in [1] is -1.1% (inactive). Besides, the activity remaining in assay [2] was 106% (inactive). The luciferase signal in assay [3] is 92 AU (inactive).
On to `CCC(C)[C@H]1O[C@]2(C=C[C@@H]1C)C[C@@H]1C[C@@H](C/C=C(\C)[C@@H](OC3C[C@H](OC)C(O[C@H]4C[C@H](OC)[C@@H](O)[C@H](C)O4)[C@H](C)O3)[C@@H](C)/C=C/C=C3\CO[C@@H]4[C@H](O)C(C)=C[C@@H](C(=O)O1)[C@]34O)O2` (some centres undefined), for which the inhibition in assay [17] is -42.7%; in assay [1] it was -3.19% (inactive). The compound further gave a score in [18] of 1.47. The same compound showed a rescue above control in assay [19] of 0. The cytochrome c release ratio in assay [20] came out at 4.06. The same compound yielded an inhibition of aggregation in assay [21] of 43.1%. Further, in assay [22], the glutamate uptake change is -28.6%. Moreover, in [23], the aggregation suppression score is 1.02. For the same compound, the parasite load remaining in [24] is 83.1% (inactive) and 34.5% (inactive). In assay [24], the viability is 68% and 87%. In addition, the activity remaining in assay [2] is 106% (inactive). Besides, the fold change in assay [15] (stronger effect = lower value) was 1.11 (inactive); in assay [15] (setting [27]) it was 1.23. Further, the cell count in assay [15] (setting [28]) was determined as 3700; in assay [15] (setting [29]) it was 3330.
For `CC(C)[C@]12O[C@H]1[C@@H]1O[C@@]13[C@@]1(C)CCC4=C(COC4=O)[C@@H]1C[C@@H]1O[C@@]13C2=O`, the inhibition in [1] is 3.27% (inactive). Also, the concentration at half-maximal activity (AC50) was 295 nM (active) in assay [4], 263 nM (active) in assay [8], 372 nM (active) in assay [9] and 132 nM (active) in assay [11]. Also, the half-inhibitory concentration (IC50) in [12] is 372 nM (active).

Broadly, the inhibition is the relative decrease from the control value, in per cent. What is called viability is a per cent measure of how many cells are alive, often set against a control. The term AC50 denotes the concentration giving half of the maximal activity seen. The term IC50 denotes the concentration that inhibits the measured activity by half.
